# Reference: PubChem BioAssay (EPA / NIEHS)
# Results filed as inconclusive are left out. Calls of active or inactive are those of the source. How the source made its calls: active means hit-call score of the fitted dose curve at least 0.9, where 1 is the maximum; inconclusive means response in the unintended direction; inactive means score below 0.9.
# Read-out: glucuronosyltransferase (UGT1A1), UGT1A1 (gene 54658)
# Experiment: CLD_UGT1A1_6hr: CellzDirect (CLD) Gene Expression Assay for glucuronosyltransferase (UGT1A1) at 6 hours (AID 2283672)
# Method: CLD_6hr is a cell-based, multiplexed-readout assay that uses hepatocyte, a human liver primary cell, with measurements taken at 6 hours after chemical dosing in a 96-well plate.CLD_UGT1A1_6hr is one of 16 assay component(s) measured or calculated from the CLD_6hr assay. It is designed to make measurements of mRNA induction, a form of inducible reporter, as detected with chemiluminescence signals by Quantitative Nuclease Protection Assay (qNPA) technology.Data from the assay component CLD_UGT1A1_6hr was analyzed at the endpoint, CLD_UGT1A1_6hr, in the positive analysis fitting direction relative to DMSO as the negative control and baseline of activity. Using a type of inducible reporter, gain-of-signal activity can be used to understand changes in the reporter gene as they relate to the gene UGT1A1. Furthermore, this assay endpoint can be referred to as a primary readout. To generalize the intended target to other relatable targets, this assay endpoint is annotated to the transferase intended target family, where subfamily is glucuronosyltransferase.
# Human hepatocyte cultures were treated daily for two consecutive days with fresh dosing solutions containing appropriate concentrations of the 320 ToxCast chemicals (chemical identities were blinded to CellzDirect and other ToxCast collaborators), vehicle control (0.2% DMSO), and positive control inducers as summarized in Table 1. Due to the large number of treatment groups and chemicals examined, the ToxCast chemicals were divided into two groups (spanning two independent cultures of hepatocytes from separate donor preparations (Hu778: ToxCast plates 1 and 2; Hu776: ToxCast plates 3 and 4). Each preparation of human hepatocyte cultures was treated with respective vehicle control, medium only control, set of six positive controls/reference chemicals for the five hepatic receptor pathways, and a subset of eight of the ToxCast chemicals (indoxacarb, pyrithiobac-sodium, norflurazon, cyhalofop-butyl, methomyl, thiram, acetochlor, and propiconazole). These replicate data, coupled with internal replicates designed within the blinded ToxCast chemical library, provided additional data to evaluate interindividual differences between hepatocyte preparations and their potential impact on chemical profiles.Cell morphology and integrity were evaluated using phase-contrast microscopy as an indicator of hepatocyte cell health (Tyson & Green, 1987). Cultures for each treatment group (i.e., media, vehicle [0.2% DMSO], positive control inducers [multiple concentrations], and the ToxCast chemicals [multiple concentrations]) were observed and cell morphology was assessed relative to vehicle control cultures at each harvest time point (0, 6, 24, or 48 h). […] Images were evaluated at the conclusion of the study to assess changes in cell integrity and account for the effects of chemical exposure on uncharacteristic changes in concentration-dependent gene expression profiles. The results from these determinations of apparent cytotoxicity were annotated (yes/no) alongside the corresponding qNPA data for reference.At the conclusion of each treatment period, hepatocyte cultures (96-well) were washed with 1 volume of HBSS, lysed by addition of 25 ul ArrayPlate lysis buffer (HTG, Tucson, AZ), and 70 ul/well of Denaturation Oil, denatured by incubation at 95C for 10 min, and frozen at approximately -70C until analysis by nuclease protection assay (qNPA) (Roberts et al., 2007). For qNPA analysis, cell lysates were thawed at 50C for approximately 30 min, qNPA probes were added, and samples were incubated at 95C for 10 min to begin the detection process by denaturing the target RNA, dissociating the duplexes and secondary structure hybridization. At the conclusion of the hybridization period, S1 nuclease reagent was added to each sample to digest all nonprotected nucleotides at 50C for 60-90 min. […]
row,Compound,outcome
1,Cc1cc(Cl)ccc1OCC(=O)O,inactive
2,Cc1c(F)c(F)c(COC(=O)C2C(/C=C(\Cl)C(F)(F)F)C2(C)C)c(F)c1F (stereo not given),inactive
3,CCNc1nc(Cl)nc(NC(C)C)n1,inactive
4,Oc1ccccc1-c1ccccc1,inactive
5,O=C(O)c1nc(Cl)ccc1Cl,inactive
6,CC(C)C1(C)N=C(c2nc3ccccc3cc2C(=O)O)NC1=O (stereo not given),inactive
7,C=CC1(C)OC(=O)N(c2cc(Cl)cc(Cl)c2)C1=O (stereo not given),inactive
8,COP(=S)(OC)Oc1nc(Cl)c(Cl)cc1Cl,inactive
9,CCCCNC(=O)n1c(NC(=O)OC)nc2ccccc21,inactive
10,CCCN(CCC)c1c([N+](=O)[O-])cc(S(N)(=O)=O)cc1[N+](=O)[O-],inactive
11,COc1nc(C)nc(NC(=O)NS(=O)(=O)c2ccccc2CCC(F)(F)F)n1,inactive
12,CCOC(=O)C(Cl)Cc1cc(-n2nc(C)n(C(F)F)c2=O)c(F)cc1Cl (stereo not given),inactive
13,C=CCC1=C(C)[C@@H](OC(=O)[C@@H]2[C@@H](C=C(C)C)C2(C)C)CC1=O,inactive
14,CCCCC(CC)COC(=O)c1ccccc1C(=O)OCC(CC)CCCC (stereo not given),inactive
15,OC(c1ccc(Cl)cc1)(c1cncnc1)c1ccccc1Cl (stereo not given),inactive
16,COC(=O)C=C(C)OP(=O)(OC)OC,inactive
17,N#Cc1cc(Br)c(O)c(Br)c1,inactive
18,COc1nc(C)nc(NC(=O)NS(=O)(=O)c2ccccc2Cl)n1,inactive
19,CON(C)C(=O)Nc1ccc(Cl)c(Cl)c1,inactive
20,O=C(Nc1ccccc1)Nc1ccnc(Cl)c1,inactive

row,Compound,outcome
1,CCOP(=S)(OCC)SCn1c(=O)oc2cc(Cl)ccc21,inactive
2,COC(=O)c1ccccc1C(=O)OC,inactive
3,CCCCOC(=O)c1ccccc1C(=O)OCCCC,inactive
4,CNC(=O)ON=CC(C)(C)SC,inactive
5,Fc1ccc(Oc2ccnc3cc(Cl)cc(Cl)c23)cc1,inactive
6,CC1=C(C(=O)Nc2ccccc2)SCCO1,inactive
7,COc1nc(NC(C)C)nc(NC(C)C)n1,inactive
8,CC1COC(Cn2cncn2)(c2ccc(Oc3ccc(Cl)cc3)cc2Cl)O1 (stereo not given),inactive
9,COc1cnc(OC)n2nc(NS(=O)(=O)c3c(OCC(F)F)cccc3C(F)(F)F)nc12,inactive
10,CCCC1COC(Cn2cncn2)(c2ccc(Cl)cc2Cl)O1 (stereo not given),inactive
11,C#CCOS(=O)OC1CCCCC1Oc1ccc(C(C)(C)C)cc1 (stereo not given),inactive
12,N#CC(CCc1ccc(Cl)cc1)(Cn1cncn1)c1ccccc1 (stereo not given),inactive
13,CO/C=C(/C(=O)OC)c1ccccc1Oc1cc(Oc2ccccc2C#N)ncn1,inactive
14,CCOC(=O)CC(SP(=S)(OC)OC)C(=O)OCC (stereo not given),inactive
15,N#Cc1nn(-c2c(Cl)cc(C(F)(F)F)cc2Cl)c(N)c1S(=O)C(F)(F)F (stereo not given),inactive
16,C=CCC1=C(C)C(OC(=O)C2C(C=C(C)C)C2(C)C)CC1=O (stereo not given),inactive
17,CNC(=S)S,inactive
18,CCON=C(CC)C1=C(O)CC(c2c(C)cc(C)cc2C)CC1=O (stereo not given),inactive
19,O=C(O)COc1nc(Cl)c(Cl)cc1Cl,inactive
20,CCNc1nc(Cl)nc(NCC)n1,inactive
